# Screening data from PubChem.
# TWEAK-Fn14 inh: inhibitors of TWEAK-Fn14 interaction signaling | inhibition, % at 10 µM | hit rate 2% among 360,000 | AID 1159606 | TWEAK-stimulated Fn14 reporter cells, luciferase luminescence, 8 h; in the data active = inhibition above about 50%
# EBV LMP1 NFkB: inhibitors of Epstein-Barr LMP1-induced NF-kappaB reporter; hit rate 0.69% among 350,000; inhibition, % at 12.5 µM; LMP1-induced NF-kappaB luciferase reporter cells, luminescence; in the data active = inhibition above about 41%
# TROY signal inh: blocks TROY-dependent signaling in reporter cells. Q293 LMP1-TROYcd NF-kB luciferase reporter, 4 h. inhibition, % at 10 µM. hit rate 0.98% among 360,000;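 active = compounds whose plate-normalised and pattern-corrected inhibition of the luciferase reporter signal at the single screening dose is 50% or more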
# HSF1 inhib: HSF1 inhibition. activity change, negative = inhibition, % at 7.5 µM (by protocol). NIH3T3-HGL HSE-luciferase, MG132-induced, luminescence 8 h; hits give low values. hit rate 0.77% among 300,000;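 active = more than half of replicate wells show activity change below -50%, luminescence cut by over half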;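 note: luciferase reports HSF-1 transcriptional activity via heat shock element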
# HSP90 inh: inhibitors of HSP90 luciferase refolding in rabbit reticulocyte lysate; inhibition, % at 5.6 µM; hit rate 0.91% among 290,000; luciferase refolding luminescence, 3 h;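 active = inhibition above the screen-wide mean plus 3 SD, computed separately per campaign, cut at about 16% in these data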;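 note: inhibitors lower the luminescence because luciferase stays unfolded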
# HSF-1 act: increases HSF-1 driven luciferase reporter signal; NIH3T3-HGL HSF-1 luciferase reporter, MG132, 8 h; 100% = twice DMSO control signal; activation, % at 9 µM; hit rate 1.7% among 300,000;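 active = mean replicate activation of at least 50% with a set share of replicates each reaching 50%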
# A number is an active result; - = inactive; . = not tested or not shown. A selection: hits, their analogues and other compounds. The true share with any hit is near 4.7%.
SMILES,TWEAK-Fn14 inh,EBV LMP1 NFkB,TROY signal inh,HSF1 inhib,HSP90 inh,HSF-1 act
CCN(CCCNC(=O)C1CCC(=O)N1Cc1ccc(C)cc1)c1cccc(C)c1 (stereo not given),-,-,-,-,-,85.1
COC(=O)CSc1ncnc2c1sc1nc3c(cc12)COC(C)(C)C3,-,51.3,-,-,-,-
CCCOc1ccc(F)cc1-c1cc(C(=O)NCc2cccs2)[nH]n1,-,.,-,.,.,.
C[C@@H]1COc2cccc(N3CCC[C@H]3CO)c2S(=O)(=O)N1,-,.,-,.,.,.
O=NN(CCCl)C(=O)NCC1=C[N+](=O)CC=C1,-,.,-,.,.,.
O=C(O)C1=CCC=CC1C(=O)O (stereo not given),-,-,-,.,.,.
O=C(Cc1ccccc1)NNC1=NS(=O)(=O)c2ccccc21,53.5,-,-,-,-,-
CCc1nc2c(OCC(N)=O)cccn2c1N(C)C(=O)C(C)C,-,.,-,.,.,.
CC(C)(C(=O)N1CCC1(C)C(=O)NS(=O)(=O)c1ccccc1Cl)c1ccccc1 (stereo not given),-,.,-,.,.,.
CCN(Cc1ccccc1)c1ccc(/C=N/NC(=O)c2cccc(S(=O)(=O)N3CCOCC3)c2)cc1,69.2,-,-,-,-,-
COc1cc(C2/C(=C(\O)c3ccc4c(c3)CC(C)O4)C(=O)C(=O)N2CC2CCCO2)cc(OC)c1OC (stereo not given),-,-,-,-,-,-
O=C(NCCN1CCC(n2c(=O)[nH]c3ccccc32)CC1)c1c(F)cccc1F,-,.,-,.,.,.
CC(C)NC(=O)Nc1nnc([C@H]2C[C@H](O)[C@@H](CO)O2)s1,-,.,-,.,.,.
C(=C\c1ccccc1)/CN1CCN(C(c2cccs2)c2nnnn2-c2ccc3c(c2)OCCO3)CC1 (stereo not given),-,.,-,.,.,.
CCOc1cc(C=NN2CCCCCC2)ccc1O,-,-,-,.,.,.
COc1cc(=O)[nH]c(SCC(=O)Nc2nc3c(s2)CCCC3)n1,-,-,-,-85.7,-,-
CN1CCN(C2CN(CCc3ccccc3)S(=O)(=O)C2)CC1 (stereo not given),-,.,-,.,.,.
CCN1C(=O)/C(=C\c2nc3ccccc3c(=O)n2-c2ccccc2)c2ccccc21,57.2,-,-,-,-,-
Cc1cc(OCC(=O)Nc2ccc(N3CCN(C(=O)c4ccco4)CC3)cc2)cc(C)c1Cl,52,-,52,-,-,-
COc1ccccc1-c1nnc(SC2CCc3ccccc3NC2=O)s1 (stereo not given),-,-,-,-51.9,-,-
CCN1CCN(C(=O)CCCCCn2c(=O)[nH]c3cc(C(=O)OC)ccc3c2=O)CC1,-,-,-,-,-,-
CCCCOc1ccc(/C=C/C(=O)OCC(=O)N2CC(=O)Nc3ccccc32)cc1OCC,68.1,-,-,-,-,-
COc1ccccc1-c1cnc(C(O)c2ccc(C)cc2)[nH]1 (stereo not given),-,.,-,.,.,.
CCCc1noc(-c2cccc([N+](=O)[O-])c2)n1,-,-,-,-,-,-
COc1ccc(NC(=O)C2(C)CCN2C(=O)c2ccccc2CCc2ccccc2)cc1OC (stereo not given),-,.,-,.,.,.
SMILES,TWEAK-Fn14 inh,EBV LMP1 NFkB,TROY signal inh,HSF1 inhib,HSP90 inh,HSF-1 act
COc1ccc(N2CCN(c3ncnc4c3[nH]c3ccccc34)CC2)cc1,76.6,47.6,76.0,-,-,-
COc1ccccc1Nc1ccc2c(O)cc(S(=O)(=O)O)cc2c1,79,-,-,.,.,.
Cc1ccccc1-c1cc2nc(NCc3cccnc3)n(C)c(=O)c2s1,-,.,-,.,.,.
Cc1cc(C)c2sc(NC(=O)c3ccc([N+](=O)[O-])o3)nc2c1,-,-,-,-,-,77
Cc1ccc(C(=O)NCc2ccc3c(c2)OCO3)c(Cl)c1,-,-,-,.,.,.
Cc1cc(C)cc(NC(=O)CSc2nc3ccncc3[nH]2)c1,-,-,-,-,-,-
CCCCNC(=O)C[C@@H]1C[C@@]2(C(=O)OC)CCCCC=C2N(Cc2ccccc2)C1=O,-,.,-,.,.,.
Cc1ccc2ccccc2c1C(O)c1ncc(-c2cccc(F)c2)[nH]1 (stereo not given),-,.,-,.,.,.
CCCCCCCCCCCn1nnnc1N,-,-,-,.,.,.
CCOC(=O)c1cccc(Nc2nc(-c3cccnc3)nc3ccccc23)c1,69,-,-,-,-,-
Cc1cc(F)cc(-c2cc(C(=O)NCC3CCCCC3)[nH]n2)c1,-,.,-,.,.,.
CS(=O)(=O)n1nc(-c2ccc(Cl)cc2)nc1N,-,-,-,-,-,-
CCOc1cc(/C=N/N2CCN(Cc3ccccc3)CC2)ccc1O,-,45,-,-,-,-
NC(=O)c1c(NC(=O)c2ccccc2)sc2c1CCC2,-,-,-,-,-,-
N#Cc1ccccc1Sc1ccccc1C(=O)OCC(=O)NC12CC3CC(CC(C3)C1)C2,63,-,-,-,-,-
COc1ccc(-n2c(/C=C3\C(=O)N(C)c4ccccc43)nc3ccccc3c2=O)cc1,-,-,-,-,-,-
Cc1ccc(NC(=O)N2CCCC2C(=O)Nc2c(C)cc(C)cc2C)cc1 (stereo not given),-,-,-,-,-,56.9
COc1ccc(C(=O)Nc2ccc3c(c2)C(=O)c2ccccc2C3=O)cc1OC,-,-,-,-,-,-
Cc1cccc(NC(=O)CCNC(=O)c2ccco2)c1,-,-,-,-,-,58
COC(=O)c1ccc(COc2cccc3c2CCN(Cc2cccc(C)c2)C3=O)o1,55.4,-,-,-,-,-
O=C(CCn1c(=S)oc2ccccc21)NC1CCCCCC1,-,-,-,-71,-,-
Oc1ccccc1C(Nc1nccs1)c1ccc2cccnc2c1O (stereo not given),-,-,-,-57,-,-
CC(=O)c1ccc(N2CCC(c3cc(-c4ccc(Cl)cc4Cl)n[nH]3)CC2)c([N+](=O)[O-])c1,88.2,-,-,-,-,-
Oc1ccc2ccccc2c1CN1CCN(C/C=C/c2ccccc2)CC1,-,-,-,-,-,185.1
CS(=O)(=O)c1ccc(C(=O)OCC(=O)NCc2cccs2)cc1[N+](=O)[O-],91.9,-,-,.,.,.
CCOC(=O)CC(=O)CSc1nc2c(sc(=S)n2-c2ccc(OCC)cc2)c(=O)[nH]1,-,-,-,-,-,-
Cc1ccc(S(=O)(=O)N(CC(=O)Nc2ccccc2-c2ccccc2)c2ccc(C)cc2C)cc1,-,-,-,-,-,-
